Measured values taken from ChEMBL document CHEMBL4513216, “Probing the Open Global Health Chemical Diversity Library for Multistage-Active Starting Points for Next-Generation Antimalarials” (ACS Infect Dis, 2020).
The whole screen tested about 69,000 compounds, of which about 8,600 (12%) showed an effect of 50% or more. Shown is part of a subset that was picked to be rich in strong results.

System: Plasmodium berghei
Experiment: Screen against P. berghei liver stage (PbLuc), transformed with Luciferase, at 10uM
Type: functional, HepG2
Details: tested at 10 uM

Row | SMILES | INHIBITION
1 | CCNC(=O)N(C)C1CCN(Cc2ncc(C)c(OC)c2C)CC1 | 82.6%
2 | COc1cc2c(cc1CNC(=O)Cc1ccc(C)nc1)OC(C)C2 (stereo not given) | -25.3%
3 | COc1cccc(C2SCC(=O)Nc3n[nH]cc32)c1OC(C)C (stereo not given) | 40%
4 | c1csc(CN2CCC3(CC2)CCN(CC2CCOCC2)C3)n1 | -8.85%
5 | CCOCC1CN(Cc2cccnc2)Cc2nn(C)cc21 (stereo not given) | -21.4%
6 | O=C(O)c1c(-c2ccncc2)ncc2c1CCN(C1CCOC1)C2 (stereo not given) | -12.4%
7 | Cc1csc(CN2CC(CO)Oc3ccccc32)n1 (stereo not given) | 24.3%
8 | NCC(=O)N1CCC2(CC1)CN(C(=O)Cc1ccc(Cl)cc1)CCO2 | -26.3%
9 | O=C(CC1CCCC1)Nc1ccc(-n2cc(Br)cn2)nc1 | 24.8%
10 | Cc1ocnc1C(=O)N1CC[C@@H](O)[C@@H](O)[C@H](N2CCC(F)(F)CC2)C1 | 59%
11 | CCn1ccnc1CN1CCCN(C(=O)c2cnn(C)c2)CC1 | -21.21%
12 | Cc1ccccc1CS(=O)(=O)c1nnc(C(C)NC(=O)OC(C)(C)C)o1 (stereo not given) | 46.6%
13 | CC(=O)c1ccc(N2CCC3(CCC(=O)N(C4CC4)C3)CC2)nc1 | -25.7%
14 | Cc1ccc(C2CSCCN2C(=O)c2ccnc(N(C)C)c2)o1 (stereo not given) | 12.3%
15 | CSc1ccc(CN2C[C@@H]3CC[C@@](O)(c4ccc(C)cn4)[C@@H]3C2)cc1 | 75.3%
16 | CC(c1cccc(S(N)(=O)=O)c1)N(C)CCOc1ccccc1 (stereo not given) | 22.3%
17 | O=C(Nc1cccnc1)C1=Cc2ccccc2OC1 | -25%
18 | CN(Cc1cc(C(C)(C)C)n[nH]1)C(=O)c1c[nH]nc1-c1cccc(F)c1 | 30.4%
19 | Cc1cnn(CC(C)NCc2ccc(-n3cccn3)cc2)c1 (stereo not given) | -1.58%
20 | COc1cccc(CSc2nnc(C)n2CC(N)=O)c1 | -15.1%
21 | CC(=O)N1CCCC2(CN(Cc3ccncc3)CCO2)C1 (stereo not given) | -7.59%
22 | O=C(c1cnccn1)N1C[C@@H](c2ccccc2)[C@@]2(CCNC2=O)C1 | 74.8%
23 | CNC(=O)COc1ccc(CNc2c(Cl)cccc2C#N)cc1 | 60.1%
24 | O=C(CC1CCC2(CC1)CCN(Cc1ccncc1)CC2)N1CCCC1 | -15.2%
25 | O=C(c1cnccn1)N1CCn2cnc(COCC3CC3)c2C1 | 60.1%
26 | CCCc1nc(CN(CC)C(=O)c2onc3ccccc23)no1 | -14.1%
27 | COCCNC(=O)CN(C)CCn1nc2ccccn2c1=O | 23.8%
28 | O=C(NCCO)Nc1ccc(Cl)cc1-n1cccc1 | -6.91%
29 | CC(C)CCCC1CN(C(=O)c2cnc[nH]2)CCO1 (stereo not given) | -10.5%
30 | Cc1csc(NC(=O)c2cnc(C3CCCN3)cn2)n1 (stereo not given) | 80.9%
